Experiment: compound effects on hepatocellular carcinoma cell viability – HepG2, calcein-AM fluorescence, 48 h, basal, profiling panel (AID 1164)
Details: higher = more signal
Also: test concentration not given here.

| Compound | z-score |
| --- | --- |
| CO[C@@H]1COC(=O)CC=C[C@H](C)[C@H](OC)COC(=O)[C@H](C)NC(=O)CC=C[C@H]1C | 0.64 |
| CC(CCC(=O)OC[C@H]1O[C@H](C#Cc2ccccc2)C=C[C@@H]1Oc1ccc(C)cc1)=NO[C@H](C)c1cn([C@H](CO)Cc2ccccc2)nn1 | -0.34 |
| CCOC(=O)[C@H](Cc1ccccc1)NC(=O)CCC1CC(OC(=O)NCc2cccc3ccccc23)CC2(CCCC(COC(=O)NCC(c3ccccc3)c3ccccc3)O2)O1 (stereo partly specified) | -0.808 |
| CC(C)=CCCC(C)=CCON=C1C[C@@H](O)[C@@H](O)[C@@H]2[C@@H]3C(=O)N(C[C@@H]4CCCO4)C(=O)[C@@H]3CC[C@H]12 | -0.758 |
| COC(=O)[C@H]1O[C@@H](c2c(OC)c(OC)c(C)c(OC)c2OC)[C@H](C)[C@@H](O)[C@H]1C | 0.825 |
| COc1ccc(O[C@H]2C=C[C@@H](c3ccccc3)O[C@@H]2COC(=O)CCC(C)=NOC[C@@H](O)[C@H]2O[C@@H]3OC(C)(C)O[C@@H]3[C@H]2O)cc1 | 0.26 |
| CCOC(=O)[C@H](CC(C)C)NC(=O)CCC1CC(OC(=O)NCCc2ccc(F)cc2)CC2(CCCC(COC(=O)NCC3CCCCC3)O2)O1 (stereo partly specified) | -0.843 |
| CC(C)=CCCC(C)=CCON=C1C[C@@H](O)[C@@H](O)[C@@H]2[C@@H]3C(=O)N(C4CCCCC4)C(=O)[C@@H]3CC[C@@H]12 | -1.14 |
| COC(=O)CC=C[C@@H](C)[C@@H](C=NOC[C@H]1O[C@H](c2ccccc2)C=C[C@@H]1Oc1ccc(OC)cc1)NS(=O)(=O)c1ccc(C)cc1 | -0.43 |
| CCc1cc2c(nc1CC)CCN(CCC(C)=NO[C@H](C)c1cn([C@@H]3COC[C@H]3O)nn1)C2 | 1.75 |
| CCOC(=O)NN=C1C[C@@H](O)[C@@H](O)[C@@H]2[C@@H]3C(=O)N(Cc4ccc5c(c4)OCO5)C(=O)[C@@H]3CC[C@H]12 | 0.473 |
| CO[C@H]1COC(=O)CC=C[C@H](C)[C@@H](OC)COC(=O)[C@@H](C)NC(=O)CC=C[C@@H]1C | -1.72 |
| CO[C@@H]1COC(=O)CC=C[C@@H](C)[C@@H]2C=C[C@H](O)[C@@H](COC(=O)CC=C[C@H]1C)O2 | 0.764 |
| CCOC(=O)[C@H](CC(C)C)NC(=O)CCC1CC(OC(=O)NCCc2ccc(F)cc2)CC2(CCCC(COC(=O)NCCc3ccccc3OC)O2)O1 (stereo partly specified) | -0.204 |
| CCCNC(=O)OC[C@H]1O[C@H](CCON=C(C)CCN2CCCc3nc(C)c(C)cc32)C=C[C@@H]1Oc1ccc(OC)cc1 | -0.243 |
| CCC(=O)[C@@]1(O)C(=O)N2C(=C3C(=O)OCC[C@@H]31)N(Cc1ccccc1)C(C)=C(C(=O)OC)[C@H]2c1ccccc1 | 0.237 |
| CC(C)(C)N1C(=O)[C@H]2[C@H]3[C@H](O)C=CC(=O)[C@@H]3CC[C@H]2C1=O | 0.282 |
| CC(CCN1CCCc2nc(C)c(C)cc21)=NO[C@@H](C)c1cc(-c2c(C)cc(C)cc2C)no1 | 1.42 |
| C[C@H](ON=C1[C@H]2CCn3c(=O)n(-c4ccccc4)c(=O)n3[C@H]2[C@H](O)[C@@H]2O[C@H]12)c1cn([C@H](CO)Cc2ccccc2)nn1 | 0.115 |
| CCN1C(=O)[C@H]2[C@H]3[C@H](O)[C@H](O)CC(=O)[C@H]3CC[C@H]2C1=O | -0.0937 |
| C#CCCCON=C1C[C@@H](O)[C@@H](O)[C@@H]2[C@@H]3C(=O)N(c4ccc(F)cc4F)C(=O)[C@@H]3CC[C@H]12 | -0.123 |
| O=C(NN=C1C[C@@H](O)[C@@H](O)[C@@H]2[C@@H]3C(=O)N(C4CCCCC4)C(=O)[C@@H]3CC[C@@H]12)OCc1ccccc1 | 0.621 |
| CC(CCN1CCCCc2nc(C)c(C)cc21)=NOC[C@@H](O)COCc1ccco1 | -0.437 |
| C=CC1=C[C@H](O)[C@@H]2O[C@@H]2C12OCCCO2 | -0.0684 |
| CON=C1[C@H]2CCn3c(=O)n(-c4ccccc4)c(=O)n3[C@H]2[C@H](O)[C@@H]2O[C@H]12 | 0.739 |

Experiment: compound effects on multiple myeloma cell viability – MM1S, calcein-AM fluorescence, 48 h, basal, profiling panel (AID 1165);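 also: viability of MM1S multiple myeloma cells under basal unstimulated conditions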
Details: higher = more signal

| Compound | z-score |
| --- | --- |
| CC(CCN1CCCCc2nc(C)c(C)cc21)=NOC[C@@H](C)[C@H](OCc1ccccc1)C(C)C | -1.5 |
| COC(=O)CC=C[C@@H](C)[C@@H](C=NO[C@@H]1O[C@H](COC(C)=O)[C@@H](OC(C)=O)[C@H](OC(C)=O)[C@H]1OC(C)=O)OC | -0.171 |
| CO[C@@H]1COC(=O)[C@H](CCSC)NC(=O)CC=C[C@@H](C)COC(=O)CCC[C@H]1C | -0.38 |
| CCCNC(=O)OC[C@H]1O[C@H](CCON=C(C)CCC(=O)OC[C@H]2O[C@H](c3ccccc3)C=C[C@@H]2Oc2ccc(OC)cc2)C=C[C@@H]1Oc1ccc(OC)cc1 | -1.31 |
| CCN1C(=O)[C@@H]2[C@H]3C(=CC[C@@H]2C1=O)C1(OCCCO1)[C@H]1O[C@H]1[C@H]3O | -3.56 |
| O=C1[C@H]2[C@H]3[C@H](O)[C@H](O)CC(=NOC[C@@H](O)COCc4ccco4)[C@H]3CC[C@H]2C(=O)N1Cc1ccccc1 | 0.455 |
| CO[C@H]1COC(=O)[C@@H](C)COC(=O)[C@H](C)NC(=O)CC=C[C@H]1C | 0.0766 |
| C[C@H]1COC(=O)[C@@H]2CCCN2C(=O)[C@@H](C)COC(=O)[C@H](Cc2ccccc2)NC1=O | 0.119 |
| COC(=O)CC=C[C@@H](C)[C@H](OCc1cccc(-c2ccccc2)c1)C1CCCCC1 | -1.92 |
| C=CC[C@@H]1C=C[C@H](ON=C(C)CCC(=O)OC[C@H]2O[C@H](C#Cc3ccccc3)C=C[C@@H]2Oc2ccc(C)cc2)[C@@H](CO)O1 | 0.551 |
| CON=C[C@@H](NS(=O)(=O)c1ccc(C)cc1)[C@H](C)C=CCC(=O)OC | 0.561 |
| CO[C@@H]1COC(=O)CC=C[C@H](C)[C@H](OC)COC(=O)[C@H](C)NC(=O)CC=C[C@H]1C | -0.0284 |
| CC(CCC(=O)OC[C@H]1O[C@H](C#Cc2ccccc2)C=C[C@@H]1Oc1ccc(C)cc1)=NO[C@H](C)c1cn([C@H](CO)Cc2ccccc2)nn1 | -3.06 |
| CCOC(=O)[C@H](Cc1ccccc1)NC(=O)CCC1CC(OC(=O)NCc2cccc3ccccc23)CC2(CCCC(COC(=O)NCC(c3ccccc3)c3ccccc3)O2)O1 (stereo partly specified) | -3.22 |
| CC(C)=CCCC(C)=CCON=C1C[C@@H](O)[C@@H](O)[C@@H]2[C@@H]3C(=O)N(C[C@@H]4CCCO4)C(=O)[C@@H]3CC[C@H]12 | 0.253 |
| COC(=O)[C@H]1O[C@@H](c2c(OC)c(OC)c(C)c(OC)c2OC)[C@H](C)[C@@H](O)[C@H]1C | 1 |
| COc1ccc(O[C@H]2C=C[C@@H](c3ccccc3)O[C@@H]2COC(=O)CCC(C)=NOC[C@@H](O)[C@H]2O[C@@H]3OC(C)(C)O[C@@H]3[C@H]2O)cc1 | 0.152 |
| CCOC(=O)[C@H](CC(C)C)NC(=O)CCC1CC(OC(=O)NCCc2ccc(F)cc2)CC2(CCCC(COC(=O)NCC3CCCCC3)O2)O1 (stereo partly specified) | -0.222 |

| Compound | z-score |
| --- | --- |
| CC(C)=CCCC(C)=CCON=C1C[C@@H](O)[C@@H](O)[C@@H]2[C@@H]3C(=O)N(C4CCCCC4)C(=O)[C@@H]3CC[C@@H]12 | -2.39 |
| COC(=O)CC=C[C@@H](C)[C@@H](C=NOC[C@H]1O[C@H](c2ccccc2)C=C[C@@H]1Oc1ccc(OC)cc1)NS(=O)(=O)c1ccc(C)cc1 | -1.7 |
| CCc1cc2c(nc1CC)CCN(CCC(C)=NO[C@H](C)c1cn([C@@H]3COC[C@H]3O)nn1)C2 | 0.546 |
| CCOC(=O)NN=C1C[C@@H](O)[C@@H](O)[C@@H]2[C@@H]3C(=O)N(Cc4ccc5c(c4)OCO5)C(=O)[C@@H]3CC[C@H]12 | 0.457 |
| CO[C@H]1COC(=O)CC=C[C@H](C)[C@@H](OC)COC(=O)[C@@H](C)NC(=O)CC=C[C@@H]1C | -0.227 |
| CO[C@@H]1COC(=O)CC=C[C@@H](C)[C@@H]2C=C[C@H](O)[C@@H](COC(=O)CC=C[C@H]1C)O2 | 0.425 |
| CCOC(=O)[C@H](CC(C)C)NC(=O)CCC1CC(OC(=O)NCCc2ccc(F)cc2)CC2(CCCC(COC(=O)NCCc3ccccc3OC)O2)O1 (stereo partly specified) | -1.35 |
| CCCNC(=O)OC[C@H]1O[C@H](CCON=C(C)CCN2CCCc3nc(C)c(C)cc32)C=C[C@@H]1Oc1ccc(OC)cc1 | -0.878 |
| CCC(=O)[C@@]1(O)C(=O)N2C(=C3C(=O)OCC[C@@H]31)N(Cc1ccccc1)C(C)=C(C(=O)OC)[C@H]2c1ccccc1 | -0.184 |
| CC(C)(C)N1C(=O)[C@H]2[C@H]3[C@H](O)C=CC(=O)[C@@H]3CC[C@H]2C1=O | 0.326 |
| CC(CCN1CCCc2nc(C)c(C)cc21)=NO[C@@H](C)c1cc(-c2c(C)cc(C)cc2C)no1 | -0.603 |
| C[C@H](ON=C1[C@H]2CCn3c(=O)n(-c4ccccc4)c(=O)n3[C@H]2[C@H](O)[C@@H]2O[C@H]12)c1cn([C@H](CO)Cc2ccccc2)nn1 | -0.403 |
| CCN1C(=O)[C@H]2[C@H]3[C@H](O)[C@H](O)CC(=O)[C@H]3CC[C@H]2C1=O | 0.14 |
| C#CCCCON=C1C[C@@H](O)[C@@H](O)[C@@H]2[C@@H]3C(=O)N(c4ccc(F)cc4F)C(=O)[C@@H]3CC[C@H]12 | 0.324 |
| O=C(NN=C1C[C@@H](O)[C@@H](O)[C@@H]2[C@@H]3C(=O)N(C4CCCCC4)C(=O)[C@@H]3CC[C@@H]12)OCc1ccccc1 | 0.495 |
| CC(CCN1CCCCc2nc(C)c(C)cc21)=NOC[C@@H](O)COCc1ccco1 | 0.0805 |
| C=CC1=C[C@H](O)[C@@H]2O[C@@H]2C12OCCCO2 | -0.705 |
| CON=C1[C@H]2CCn3c(=O)n(-c4ccccc4)c(=O)n3[C@H]2[C@H](O)[C@@H]2O[C@H]12 | -0.211 |
